A number with no mark means an inactive call.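 Rule for the calls, unless noted: active = compounds killing one labelled cell type while sparing the other, by normalised counts and ratio limits, not self-fluorescent; inactive = the rest.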

A short description of the first experiment: modulation of C. elegans fzo-1 (AID 1259413; call rule not given here;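 note: fzo-1 mutant C. elegans worms in liquid wells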). As to conditions: C. elegans fzo-1 modulator screen, mean read-out; hits give high values.
In the case of `Cc1cn([C@H]2C[C@H](N=[N+]=[N-])[C@@H](CO)O2)c(=O)[nH]c1=O`, the mean signal is 236.

Turning to `CN(CCOc1ccc(CC2SC(=O)NC2=O)cc1)c1ccccn1` (centres undefined), the mean signal was 290.

Regarding `COc1ccc(OC)c(C(O)CNC(=O)CN)c1` (centres undefined), the mean signal was 239.

Take `OC(CCN1CCCC1)(c1ccccc1)C1CCCCC1` (centres undefined): the mean signal was 232.

For the compound `NC(=O)N1c2ccccc2CC(=O)c2ccccc21`, the mean signal is 241.

For `CCCNCC(O)COc1ccccc1C(=O)CCc1ccccc1` (centres undefined), the mean signal is 272.

On to `C/C=C/C(=O)N(CC)c1ccccc1C`, for which the mean signal is 254.

Consider `CCCCCCNC(=O)n1cc(F)c(=O)[nH]c1=O`, for which the mean signal was 292.

Turning to `NC(=O)c1cnccn1`, the mean signal was 263.

With `CN(C)CCc1c[nH]c2ccc(C[C@H]3COC(=O)N3)cc12`, the mean signal was 245.

For the compound `COc1ccccc1OCC(O)COC(N)=O` (centres undefined), the mean signal was 264.

On to `COC(=O)Nc1nc2ccc(C(=O)c3ccccc3)cc2[nH]1`, for which the mean signal was 274.

As to `CCn1cc(C(=O)O)c(=O)c2cc(F)c(N3CCN(C)CC3)cc21`, the mean signal is 261.

On to `Cn1cnc([N+](=O)[O-])c1Sc1ncnc2nc[nH]c12`, for which the mean signal is 260.

As to `c1ccc2[nH]c(-c3cscn3)nc2c1`, the mean signal was 278.

`Cc1onc(-c2c(Cl)cccc2Cl)c1C(=O)N[C@@H]1C(=O)N2[C@@H]1SC(C)(C)[C@@H]2C(=O)O`: the mean signal is 230.

On to `Clc1ccc2c(c1)C(N1CCNCC1)=Nc1ccccc1O2`, for which the mean signal is 211.

As for `CO[C@@]1(NC(=O)Cc2cccs2)C(=O)N2C(C(=O)O)=C(COC(N)=O)CS[C@@H]21`, the mean signal was 248.

Take `CCc1cccc2c3c([nH]c12)C(CC)(CC(=O)O)OCC3` (centres undefined): the mean signal was 230.

Consider `CC(C)(C)NCC(O)COc1cccc2c1C[C@H](O)[C@H](O)C2` (some centres undefined), for which the mean signal was 269.

Take `O=S(=O)(O)CCS`: the mean signal was 248.

With `O=c1[nH]cc(F)c(=O)[nH]1`, the mean signal was 262.

A short description of a further experiment: EMT-state selective cytotoxicity in co-culture – imaging, PC-3E GFP, TEM4-18 mCherry, primary screen (AID 1345086).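 Note: normalised mesenchymal count divided by normalised epithelial count so high means epithelial killing; cells exposed to compound for 72 h before imaging.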 The conditions noted are these: PC-3E GFP / TEM4-18 mCherry co-culture, imaging cell counts; at 1 µM; actives lie on both sides; counts scaled to control wells, 1 = unselective.
On to `OCCN1CCN(CCCN2c3ccccc3Sc3ccc(C(F)(F)F)cc32)CC1`, for which the red/green cell ratio (normalised) is 1.23.

With `NS(=O)(=O)c1cc2c(cc1Cl)NC=NS2(=O)=O`, the red/green cell ratio (normalised) is 1.16.

On to `O=C1C(CCS(=O)c2ccccc2)C(=O)N(c2ccccc2)N1c1ccccc1` (centres undefined), for which the red/green cell ratio (normalised) is 1.33.

In the case of `Cc1ccc(-c2cc(C(F)(F)F)nn2-c2ccc(S(N)(=O)=O)cc2)cc1`, the red/green cell ratio (normalised) is 1.22.

On to `CN[C@H]1CC[C@@H](c2ccc(Cl)c(Cl)c2)c2ccccc21`, for which the red/green cell ratio (normalised) was 1.12.

Consider `Cc1ccccc1C(OCCN(C)C)c1ccccc1` (centres undefined), for which the red/green cell ratio (normalised) was 1.09.

On to `CCc1nc(N)nc(N)c1-c1ccc(Cl)cc1`, for which the red/green cell ratio (normalised) was 0.84.

Consider `COc1cc2nc(N(C)CCCNC(=O)C3CCCO3)nc(N)c2cc1OC` (centres undefined), for which the red/green cell ratio (normalised) is 0.93.

With `CN(C)CCOC(c1ccc(Cl)cc1)c1ccccn1` (centres undefined), the red/green cell ratio (normalised) is 1.11.

Regarding `N[C@@H](C(=O)N[C@@H]1C(=O)N2C(C(=O)O)=C(Cl)CS[C@H]12)c1ccccc1`, the red/green cell ratio (normalised) is 1.23.

Take `Nc1ncn([C@@H]2O[C@H](CO)[C@@H](O)[C@H]2O)c(=O)n1`: the red/green cell ratio (normalised) was 0.99.

Consider `NCc1ccc(S(N)(=O)=O)cc1`, for which the red/green cell ratio (normalised) was 1.

As for `Cc1ncc([N+](=O)[O-])n1CC(C)O` (centres undefined), the red/green cell ratio (normalised) was 0.83.

Regarding `Cc1ccc(C)c(OCCCC(C)(C)C(=O)O)c1`, the red/green cell ratio (normalised) was 1.25.

Take `CN1CCCC(n2nc(Cc3ccc(Cl)cc3)c3ccccc3c2=O)CC1` (centres undefined): the red/green cell ratio (normalised) is 0.89.

Turning to `NS(=O)(=O)c1cc2c(cc1C(F)(F)F)NC(Cc1ccccc1)NS2(=O)=O` (centres undefined), the red/green cell ratio (normalised) was 1.09.

As to `COC1=CC(=O)C[C@@H](C)[C@]12Oc1c(Cl)c(OC)cc(OC)c1C2=O`, the red/green cell ratio (normalised) is 0.76.

Consider `Cc1cn([C@H]2C[C@H](N=[N+]=[N-])[C@@H](CO)O2)c(=O)[nH]c1=O`, for which the red/green cell ratio (normalised) is 1.03.

On to `CN(CCOc1ccc(CC2SC(=O)NC2=O)cc1)c1ccccn1` (centres undefined), for which the red/green cell ratio (normalised) is 0.92.

As for `COc1ccc(OC)c(C(O)CNC(=O)CN)c1` (centres undefined), the red/green cell ratio (normalised) is 1.18.

For `OC(CCN1CCCC1)(c1ccccc1)C1CCCCC1` (centres undefined), the red/green cell ratio (normalised) was 1.05.

As to `NC(=O)N1c2ccccc2CC(=O)c2ccccc21`, the red/green cell ratio (normalised) is 1.05.

With `CCCNCC(O)COc1ccccc1C(=O)CCc1ccccc1` (centres undefined), the red/green cell ratio (normalised) was 1.04.

Take `C/C=C/C(=O)N(CC)c1ccccc1C`: the red/green cell ratio (normalised) was 1.1.

As for `CCCCCCNC(=O)n1cc(F)c(=O)[nH]c1=O`, the red/green cell ratio (normalised) was 0.85.

`NC(=O)c1cnccn1`: the red/green cell ratio (normalised) was 1.13.

Regarding `CN(C)CCc1c[nH]c2ccc(C[C@H]3COC(=O)N3)cc12`, the red/green cell ratio (normalised) is 0.98.

For the origin of these results see PubChem BioAssay.
